The text below walks through data of PubChem BioAssay (EPA / NIEHS).

Active and inactive are the calls of the source. The calls were made as follows: active = hit-call score of the fitted dose curve at least 0.9, where 1 is the maximum; inactive = score below 0.9.

The AC50 is the concentration giving half of the maximal activity seen.

This test can be described thus: APR_HepG2_MitoMembPot_72hr: Apredica 72-hour HepG2 Assay for Mitochondrial Membrane Potential (AID 2282917). The following applies: imaging, actives raise or lower the signal. Here is the method: APR_HepG2_72hr is a cell-based, multiplexed-readout assay that uses HepG2, a human liver cell line, with measurements taken at 72 hours after chemical dosing in a 384-well plate.APR_HepG2_MitoMembPot_72hr is one of 10 assay component(s) measured or calculated from the APR_HepG2_72hr assay. It is designed to make measurements of dye binding, a form of membrane potential reporter, as detected with fluorescence intensity signals by HCS Fluorescent Imaging technology.Data from the assay component APR_HepG2_MitoMembPot_72hr was analyzed into 1 assay endpoint. This assay endpoint, APR_HepG2_MitoMembPot_72hr, was analyzed with bidirectional fitting relative to DMSO as the negative control and baseline of activity. Using a type of membrane potential reporter, gain or loss-of-signal activity can be used to understand changes in the signaling. Furthermore, this assay endpoint can be referred to as a primary readout, because this assay has produced multiple assay endpoints where this one serves a signaling function. To generalize the intended target to other relatable targets, this assay endpoint is annotated to the cell morphology intended target family, where the subfamily is organelle conformation.
Cells were treated with dimethyl sulfoxide (DMSO) as a solvent control at a final concentration of 0.5% v/v or with compounds in DMSO with a resulting final DMSO concentration of 0.5% v/v. Compound treatment was done at concentrations of 0.39, 0.78, 1.56, 3.12, 6.24, 12.5, 25, 50, 100, and 200 uM in duplicate on each plate. Cells were treated with compounds for 1, 24, or 72 hr. Carbonyl […] m-chloro-phenylhydrazone (CCCP) and taxol were used as positive controls for mitochondrial function and cytoskeletal stability, respectively; DMSO served as the negative control for this experiment. Cells were fixed by the direct addition of 50 uL formaldehyde in Hank's Balanced Salt Solution (HBSS) to a final concentration of 3.7%. After incubation in the fixation medium for 30 min at room temperature (293-298 K), cells were rinsed twice with HBSS and treated with cell permeabilization buffer (16 uL of 0.5% Triton X-100) for 10 min at room temperature (293-298 K) before labeling. For mitochondrial membrane potential and mitochondrial measurements, pre-fixed cells were incubated with 50 uL of MitoTracker Red CMXRos (Invitrogen) at a concentration of 250 nM for 30 min before fixation. In the remaining cases, post-fixed cells were labeled by incubation with a multiplexed mixture of primary antibodies in HBSS for 60 min at room temperature (293-298 K) to detect immunoreactivity of c-Jun (1:500), phospho-histone H3 (1:100), phospho-histone H2A.x (1:200), p53 (1:400), alpha-tubulin (1:200) and Hoechst 33342 (2 ug/mL). Cells were labeled for multiplexed imaging on two separate plates: a) Hoechst 33342, MitoTracker Red, phospho-histone H3, and alpha-tubulin, and b) Hoechst 33342, phospho-histone H2A.x, and c-Jun. A final rinse with HBSS (50 uL) was performed before analysis. The primary and secondary antibodies for the proteins were phospho-histone H3 (rabbit anti-phospho-histone H3 and FITC-donkey anti-rabbit IgG), phospho-histone H2A.x (mouse anti-phospho-histone H2A.x and FITC-donkey anti-mouse IgG), c-Jun (rabbit anti-phospho-c-Jun and Cy3-donkey anti-rabbit IgG), p53 (sheep anti-p53 and Cy5-donkey anti-sheep IgG), alpha-tubulin (mouse anti-alpha-tubulin and Cy5-donkey anti-mouse IgG). These antibodies are available as the CellCiphr HepG2 assay kit (Millipore).Digital images of each well were captured using a Cellomics ArrayScan VTI (Thermo Scientific Cellomics) (0.8 NA objective, 0.63x optical coupler, and XF-93 filter set) at 20x magnification. The images were acquired using the autofocus feature of the ArrayScan instrument, which entails the following steps. First, the camera focuses on channel 1 (Hoechst 33342), where nuclei are identified. Second, a Z offset of 1 um is used for capturing mitochondria (MitoTracker Red). […]
For `Nc1ccc2ccccc2c1`, the outcome was inactive.
Still for that read-out and setting: then `CCCCCCCc1ccc(O)cc1`, with “inactive”; and `c1nc[nH]n1`, with “inactive”.
On the same count and under the same terms, under `CCOc1ccc(C(C)(C)COCc2cccc(Oc3ccccc3)c2)cc1` stands “inactive”.
The same measure, in the same setting: under `CC(Cc1ccc(OCC(=O)O)cc1)NCC(O)c1csc(C(F)(F)F)n1` (stereo not given) stands “inactive”; under `O=P(Oc1ccccc1)(Oc1ccccc1)Oc1ccccc1`, “inactive”.
As to `CCCCN(CCCC)SN(C)C(=O)Oc1cccc2c1OC(C)(C)C2`, the result was inactive.
On the same count and under the same terms, then `COCCOCCO`, with “inactive”.
As for `CCC(C)(C)c1ccc(O)cc1`, the AC50 is 56.4 µM (active).
Turning to `O=C(O)C(Cl)Cl`, the compound was called inactive.
As to `CCOC(=O)c1ccccc1C(=O)OCC`, the compound was classed as inactive.
On the same count and under the same terms, then `c1ccc(OP(Oc2ccccc2)Oc2ccccc2)cc1`, with “inactive”.
As to `CCOP(=S)(Oc1ccc([N+](=O)[O-])cc1)c1ccccc1` (stereo not given), the compound was called inactive.
As for `ClC(Cl)(Cl)c1ccccc1`, the compound was classed as inactive.
Same read-out and setting: under `Cc1ccc(N)cc1N` stands “inactive”; under `Nc1cc2c3c(c1)C(c1ccccc1)=N[C@@H](NC(=O)c1cccnc1)C(=O)N3CC2`, “inactive”.
For the compound `CC(Cl)(Cl)C(=O)O`, the compound was classed as inactive.
The same measure, in the same setting: then `Cc1ccc(O)cc1C`, with “inactive”; and `CC(C)(C)c1ccc(O)cc1`, with “inactive”.
Still for that read-out and setting: then `CC(C)(C)OOC(C)(C)C`, with “inactive”; and `CCC1(c2ccccc2)C(=O)N=C(O)NC1=O` (stereo not given), with “inactive”; and `CCNc1nc(Cl)nc(NC(C)(C)C)n1`, with “inactive”.
Same read-out and setting: under `CCCCc1ccccc1` stands “inactive”.
Turning to `Cc1cccc(N)c1`, the call was inactive.
On the same count and under the same terms, under `CSC(C)(C)C=NO` stands “inactive”.
As for `c1ccc2c(c1)Nc1ccccc1S2`, the AC50 was 123 µM (active).
On to `CCOS(=O)(=O)OCC`, for which the compound was classed as inactive.
On the same count and under the same terms, under `O=P1(N(CCCl)CCCl)NCCCO1` (stereo not given) stands “inactive”.
As for `CCCCN(CCCC)N=O`, the result was inactive.
`Cc1ccc([N+](=O)[O-])cc1C`: the compound was called inactive.
Turning to `OCC1CO1` (stereo not given), the compound was classed as inactive.
`O=[N+]([O-])c1ccccc1`: the result was inactive.
In the case of `ClC(Cl)c1ccccc1`, the compound was called inactive.
On the same count and under the same terms, then `O=[N+]([O-])c1ccc(Cl)c(Cl)c1`, with “inactive”.
In the case of `ClC1=C(Cl)C2(Cl)C3C(Cl)C(Cl)CC3C1(Cl)C2(Cl)Cl` (stereo not given), the AC50 was 27.1 µM (active).
`Nc1ccc(Cl)cc1`: the compound was called inactive.
On to `CCCN(CCC)c1c([N+](=O)[O-])cc(C(C)C)cc1[N+](=O)[O-]`, for which the AC50 is 46.9 µM (active).
For `CCOP(=S)(OCC)SCSCC`, the compound was classed as inactive.
Still for that read-out and setting: then `[N-]=[N+]=[N-]`, with “inactive”.
Still for that read-out and setting: then `CCN(CC)c1ccccc1`, with “inactive”.
